Consider one compound from PubChem BioAssay (NCATS).

Assay [1] is described as follows: qHTS assay for small molecule agonists of retinoid X receptor alpha signaling (AID 588544).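 As to activation: 0% = DMSO basal wells and 100% = reference agonist.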 The note with it: HEK293T RXRa-UAS-bla, beta-lactamase reporter, 18 h; 530 nm emission. In general terms: qHTS replaces the single test concentration by a dilution series.
Assay [2] has as its target Retinoic acid receptor RXR-alpha (Homo sapiens) (UniProt P19793). The assay is described as above.
Assay [3] has as its target Thyroid hormone receptor beta (Homo sapiens) (UniProt P10828). As to the kind of experiment: qHTS assay for small molecule agonists of thyroid hormone receptor beta signaling (AID 588545).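 Also: 0% = DMSO only and 100% = 10 nM T3.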 The essentials: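 Compounds were tested as agonists in TR-UAS-bla-GripTite HEK 293 cells. After 18 hrs at 37 C, CCF4 substrate was added and fluorescence read after 2 hrs at room temperature.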

Assay [4] is described as follows: qHTS assay for small molecule antagonists of retinoid X receptor alpha signaling (AID 588546; active = well fitted inhibition curve with a large enough effect in the signal ratio, with a control signal flat, not every such curve was filed as active; the % refers to the signal ratio;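 also: cells stimulated with 9-cis-retinoic acid as agonist; % is scaled to controls: 0 for no effect and ±100 for the full control effect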). The note with it: HEK293T RXRa-UAS-bla, beta-lactamase ratio, antagonist mode; measured here: W530 green channel, cytotoxicity proxy. The essentials: (§1)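 Beta-lactamase reporter inhibition, read as CCF4 fluorescence ratio (ex 405, em 460/530 nm) after 2 h at RT. HEK293T UAS-bla cells, 2500/well, were stimulated with 9-cis-RA at 500 or 100 nM final alongside test compound for 18 h at 37 C.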

Assay [5] addresses Retinoic acid receptor RXR-alpha (Homo sapiens) (UniProt P19793). The description is as above. The note with it: HEK293T RXRa-UAS-bla, beta-lactamase ratio, antagonist mode. The essentials: as §1
For assay [6], the target named is Thyroid hormone receptor beta (Homo sapiens) (UniProt P10828). Nature of the assay: qHTS assay for small molecule antagonists of thyroid hormone receptor beta signaling (AID 588547; active = well fitted inhibition curve with a large enough effect in the signal ratio, with a control signal flat, not every such curve was filed as active; the % refers to the signal ratio;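 also: cells stimulated with 0.4 nM T3 agonist during compound exposure; series mostly up to about 77 µM; % is scaled to controls: 0 for no effect and ±100 for the full control effect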). The following applies: TR-UAS-bla HEK293, beta-lactamase ratio, antagonist mode, 18 h. The essentials: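 Inhibition of T3-driven (0.4nM final) beta-lactamase reporter activity was measured over 0.59 nM to 92 uM compound after 18 h at 37 C. The cells were GripTite HEK293 TR-UAS-bla in charcoal/dextran-stripped serum, with CCF4 ratio read-out and IC50 from Hill fits.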

The target in assay [7] is Voltage-gated inwardly rectifying potassium channel KCNH2 (Homo sapiens) (UniProt Q12809). As to the kind of experiment: qHTS Assay for Small Molecule Inhibitors of the Human hERG Channel Activity (AID 588834; active = well fitted curve in the direction sought with a large enough effect; an effect the other way counts as inactive or inconclusive;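 also: top concentration of the series differs between compounds; % is scaled to controls: 0 for no effect and ±100 for the full control effect; lower thallium flux fluorescence means stronger hERG block; nearly all actives have a fitted effect of over 50% in size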). The essentials:
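In hERG-transduced U2OS cells, dye-loaded for 1 hr at room temperature in dark, test compounds incubated 10 min at 37 °C before thallium stimulation. AC50 values derived by Hill modelling of concentration-response.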

A short description of assay [8]: qHTS assay for small molecule agonists of the antioxidant response element (ARE) signaling pathway (AID 651741; active = well fitted activation curve with a large enough effect in the signal ratio; the % refers to the signal ratio; also: % of control where 0% means no effect). The essentials:
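Beta-lactamase reporter under ARE control in HepG2 cells, 2,000 per well, was induced by 16 h compound treatment at 37 C. Read-out was fluorescence from LiveBLAzer B/G FRET substrate after 2 h at room temperature.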

Assay [9] can be described thus: qHTS assay for small molecule disruptors of the mitochondrial membrane potential - 1 hr assay (AID 651754). Also: % is scaled to controls: 0 for no effect and ±100 for the full control effect; nearly all actives have a fitted effect of over 35% in size. The essentials:
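Loss of mitochondrial potential shifts the cationic dye from red mitochondrial aggregates to green cytoplasmic monomers. Cells (HepG2) are treated with compound for 1 hr before a 30 min dye incubation at 37C.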

A short description of assay [10]: qHTS assay for small molecule disruptors of the mitochondrial membrane potential - 5 hr assay (AID 651755). Also: % is scaled to controls: 0 for no effect and ±100 for the full control effect; nearly all actives have a fitted effect of over 40% in size. The essentials: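 Membrane-potential dye readout: red aggregate (540 ex/590 em) versus green monomer (490 ex/535 em) fluorescence after 30 min dye loading, following 5 hr compound exposure at 37C of overnight-plated HepG2 cells.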
Assay [11] concerns the target Tumor necrosis factor (Homo sapiens) (UniProt P01375). As to the kind of experiment: qHTS assay to identify small molecules that stimulate Tumor Necrosis Factor-alpha (TNF-alpha) secretion (AID 651757; active = well fitted curve in the direction sought with a large enough effect in the signal ratio; the % refers to the signal ratio; also: 0% is about no effect). The essentials: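 Human monocytic THP-1 cells are plated, treated with compound and held at 37 C for 17 hrs. Labeled anti-TNF-alpha antibody mixture is then added; after 3 hr at room temperature, TR-FRET signal reports secreted TNF-alpha.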

A short description of assay [12]: qHTS assay for environmental chemicals that activate the Aryl hydrocarbon Receptor (AhR) signaling pathway (AID 651777; active = well fitted curve in the direction sought with a large enough effect; an effect the other way counts as inactive or inconclusive; also: % of control where 0% means no effect; nearly all actives have a fitted effect of over 15% in size). The note with it: 1A2-DRE human hepatoma cells, luciferase, 24 h; activation: stronger effect = higher value. The essentials:
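Human hepatoma 1A2-DRE cells, stably carrying a dioxin response element and CYP1A2 promoter driving luciferase, were exposed to compounds for 24 hr at 37 C and 5% CO2. Luciferase signal was then read after 30 min One-Glo at room temperature.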

The target of assay [13] is Peroxisome proliferator-activated receptor alpha (Homo sapiens) (UniProt Q07869). Nature of the assay: qHTS assay for small molecule agonists of the peroxisome proliferator-activated receptor alpha (PPARalpha) signaling pathway (AID 651778; active = well fitted curve in the direction sought with a large enough effect; an effect the other way counts as inactive or inconclusive; also: % of control where 0% means no effect). The following applies: PathHunter PPARalpha complementation, chemiluminescence, 6 h; stronger effect = higher value. The essentials: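 Chemiluminescence from complemented enzyme reported PPARalpha activation in cells after 6 hr of compound treatment at 37 C. The detection reagent was incubated for 60 min at room temperature, and compounds were scored as agonists.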

Assay [14] can be described thus: qHTS assay for small molecule agonists of the antioxidant response element (ARE) signaling pathway measured by Nrf2-dependant transcriptional activity (AID 720636; active = well fitted curve in the direction sought with a large enough effect in the repeat runs; an effect the other way counts as inactive or inconclusive; also: % of control where 0% means no effect). The essentials:
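ARE-luc HepG2 cells carrying an Nrf2-responsive luciferase reporter were plated in medium with 1% dialyzed FBS, left 6 hr at 37 C to attach, then exposed to compound for 16 hr. Luciferase luminescence was read after ONE-Glo addition.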

A short description of assay [15]: qHTS assay for small molecule antagonists of the retinoid-related orphan receptor gamma (ROR-gamma) signaling pathway - cell viability counter screen (AID 720652; active = well fitted curve in the direction sought with a large enough effect in the repeat runs; an effect the other way counts as inactive or inconclusive;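 also: CHO reporter cells with doxycycline-induced ROR-gamma expression; series mostly up to about 92 µM; compound exposure lasted 16 hr before ATP read; % is scaled to controls: 0 for no effect and ±100 for the full control effect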). The essentials:
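Steps: seed CHO cells bearing TET-inducible ROR and ROR response element-luciferase; rest 5 hr at 37 C; add compound, then doxycycline; incubate 16 hr; add CellTiter-Glo and read luminescence as ATP-based viability.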

Assay [16] can be described thus: qHTS assay for cell viability of HEK293 cells (AID 743288; active = well fitted curve in the direction sought with a large enough effect; an effect the other way counts as inactive or inconclusive; also: % is scaled to controls: 0 for no effect and ±100 for the full control effect; nearly all actives have a fitted effect of over 50% in size). The note with it: ATP luminescence (CellTiter-Glo), 18 h; max response: stronger effect = lower value. The essentials:
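After 18 h compound exposure at 37 C, parental HEK293 cells (2,000/well) are lysed with CellTiter-Glo and luminescence is read following 30 min at room temperature.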

Assay [17] can be described thus: qHTS assay for cell viability of the p53RE-bla HCT-116 cell line (AID 743292; active = well fitted curve in the direction sought with a large enough effect; an effect the other way counts as inactive or inconclusive; also: % is scaled to controls: 0 for no effect and ±100 for the full control effect; nearly all actives have a fitted effect of over 55% in size). The essentials: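 CellSensor p53RE-bla HCT-116 cells, 4,000/well, preincubated 5 h at 37 C, then exposed to compounds in DMSO for 16 h at 37 C. Viability read as CellTiter-Glo luminescence (intracellular ATP) after 30 min at room temperature.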
A short description of assay [18]: qHTS for Inhibitors of the Functional Ribonucleoprotein Complex (vRNP) of Lassa (LASV) Arenavirus: LASV Primary Screen - GLuc reporter signal (AID 1347082; calls by dose curve; tested in HEK293 reporter line; also: series mostly up to about 57 µM; % is scaled to controls: 0 for no effect and ±100 for the full control effect; nearly all actives have a fitted effect of over 60% in size).
The nature of assay [19]: qHTS for Inhibitors of the Functional Ribonucleoprotein Complex (vRNP) of Lassa (LASV) Arenavirus: Viability assay - alamar blue signal for LASV Primary Screen (AID 1347083; calls by dose curve; tested in HEK293 reporter line; also: series mostly up to about 57 µM; % is scaled to controls: 0 for no effect and ±100 for the full control effect; nearly all actives have a fitted effect of over 80% in size).
Assay [20] is described as follows: qHTS for Inhibitors of the Functional Ribonucleoprotein Complex (vRNP) of Lymphocytic Choriomeningitis Arenaviruses (LCMV): Viability assay - alamar blue signal for LCMV Primary Screen (AID 1347085; calls by dose curve; tested in HEK293 reporter line; also: series mostly up to about 57 µM; % is scaled to controls: 0 for no effect and ±100 for the full control effect; nearly all actives have a fitted effect of over 80% in size).
Assay [21] concerns the target Nucleoprotein (Lymphocytic choriomeningitis virus (strain Armstrong)) (UniProt P09992). Nature of the assay: qHTS for Inhibitors of the Functional Ribonucleoprotein Complex (vRNP) of Lymphocytic Choriomeningitis Arenaviruses (LCMV): LCMV Primary Screen - GLuc reporter signal (AID 1347086). Also: series mostly up to about 57 µM; % is scaled to controls: 0 for no effect and ±100 for the full control effect; nearly all actives have a fitted effect of over 70% in size.
Assay [22] concerns the target Nuclear receptor subfamily 1 group I member 2 (Rattus norvegicus) (UniProt Q9R1A7). Nature of the assay: qHTS assay for small molecule activators of the rat pregnane X receptor (rPXR) signaling pathway (AID 651751; call rule not given here; also: 0% is about no effect). The following applies: rPXR reporter cells, luciferase (One-Glo), 24 h.
Assay [23] can be described thus: qHTS assay for small molecule activators of the human pregnane X receptor (PXR) signaling pathway (AID 720659; call rule not given here; also: 0% is about no effect).

Results filed as inconclusive are left out. Activity calls are given as the source filed them. Unless noted, calls follow the shape of the full dose curve.

Chain of Retinoic acid receptor RXR-alpha (Homo sapiens) (P19793 whole entry, looked up): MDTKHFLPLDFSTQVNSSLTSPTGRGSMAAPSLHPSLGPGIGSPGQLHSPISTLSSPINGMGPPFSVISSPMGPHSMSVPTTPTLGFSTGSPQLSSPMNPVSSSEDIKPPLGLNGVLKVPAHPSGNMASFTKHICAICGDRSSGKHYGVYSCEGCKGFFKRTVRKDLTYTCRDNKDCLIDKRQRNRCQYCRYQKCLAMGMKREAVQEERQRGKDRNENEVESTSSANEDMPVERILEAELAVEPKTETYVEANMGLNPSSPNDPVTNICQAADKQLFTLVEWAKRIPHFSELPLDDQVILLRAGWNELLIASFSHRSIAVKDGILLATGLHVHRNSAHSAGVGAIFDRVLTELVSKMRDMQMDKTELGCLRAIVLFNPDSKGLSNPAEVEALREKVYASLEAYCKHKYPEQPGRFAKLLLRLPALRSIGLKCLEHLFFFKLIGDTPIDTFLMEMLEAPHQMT
Chain of Thyroid hormone receptor beta (Homo sapiens) (P10828 whole entry, looked up): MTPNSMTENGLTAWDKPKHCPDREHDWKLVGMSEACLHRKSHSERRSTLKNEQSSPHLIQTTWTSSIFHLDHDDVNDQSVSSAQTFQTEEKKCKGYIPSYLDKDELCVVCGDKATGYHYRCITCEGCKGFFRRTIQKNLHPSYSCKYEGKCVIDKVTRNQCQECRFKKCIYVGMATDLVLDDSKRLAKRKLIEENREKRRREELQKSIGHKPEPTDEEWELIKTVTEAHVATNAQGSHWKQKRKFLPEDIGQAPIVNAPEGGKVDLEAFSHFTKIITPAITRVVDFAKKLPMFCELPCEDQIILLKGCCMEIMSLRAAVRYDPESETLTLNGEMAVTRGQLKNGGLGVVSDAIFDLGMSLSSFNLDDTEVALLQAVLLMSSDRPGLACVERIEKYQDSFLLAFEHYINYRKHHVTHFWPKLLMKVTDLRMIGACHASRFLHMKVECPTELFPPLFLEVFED
Chain of Nucleoprotein (Lymphocytic choriomeningitis virus (strain Armstrong)) (P09992 whole entry, looked up): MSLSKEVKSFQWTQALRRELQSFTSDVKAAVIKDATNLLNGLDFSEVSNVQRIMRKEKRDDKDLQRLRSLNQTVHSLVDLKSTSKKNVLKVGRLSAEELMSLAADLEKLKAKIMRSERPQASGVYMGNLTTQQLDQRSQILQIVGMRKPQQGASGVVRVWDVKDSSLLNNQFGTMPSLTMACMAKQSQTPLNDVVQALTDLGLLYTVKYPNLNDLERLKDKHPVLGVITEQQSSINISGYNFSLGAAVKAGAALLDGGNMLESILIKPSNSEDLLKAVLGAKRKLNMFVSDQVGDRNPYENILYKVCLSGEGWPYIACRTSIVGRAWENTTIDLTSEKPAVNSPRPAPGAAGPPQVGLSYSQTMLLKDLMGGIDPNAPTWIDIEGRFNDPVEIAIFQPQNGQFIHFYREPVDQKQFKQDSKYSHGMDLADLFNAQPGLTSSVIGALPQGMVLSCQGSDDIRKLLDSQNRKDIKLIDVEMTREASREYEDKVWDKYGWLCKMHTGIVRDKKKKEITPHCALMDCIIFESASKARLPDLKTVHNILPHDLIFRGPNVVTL
Chain of Voltage-gated inwardly rectifying potassium channel KCNH2 (Homo sapiens) (Q12809 whole entry, looked up): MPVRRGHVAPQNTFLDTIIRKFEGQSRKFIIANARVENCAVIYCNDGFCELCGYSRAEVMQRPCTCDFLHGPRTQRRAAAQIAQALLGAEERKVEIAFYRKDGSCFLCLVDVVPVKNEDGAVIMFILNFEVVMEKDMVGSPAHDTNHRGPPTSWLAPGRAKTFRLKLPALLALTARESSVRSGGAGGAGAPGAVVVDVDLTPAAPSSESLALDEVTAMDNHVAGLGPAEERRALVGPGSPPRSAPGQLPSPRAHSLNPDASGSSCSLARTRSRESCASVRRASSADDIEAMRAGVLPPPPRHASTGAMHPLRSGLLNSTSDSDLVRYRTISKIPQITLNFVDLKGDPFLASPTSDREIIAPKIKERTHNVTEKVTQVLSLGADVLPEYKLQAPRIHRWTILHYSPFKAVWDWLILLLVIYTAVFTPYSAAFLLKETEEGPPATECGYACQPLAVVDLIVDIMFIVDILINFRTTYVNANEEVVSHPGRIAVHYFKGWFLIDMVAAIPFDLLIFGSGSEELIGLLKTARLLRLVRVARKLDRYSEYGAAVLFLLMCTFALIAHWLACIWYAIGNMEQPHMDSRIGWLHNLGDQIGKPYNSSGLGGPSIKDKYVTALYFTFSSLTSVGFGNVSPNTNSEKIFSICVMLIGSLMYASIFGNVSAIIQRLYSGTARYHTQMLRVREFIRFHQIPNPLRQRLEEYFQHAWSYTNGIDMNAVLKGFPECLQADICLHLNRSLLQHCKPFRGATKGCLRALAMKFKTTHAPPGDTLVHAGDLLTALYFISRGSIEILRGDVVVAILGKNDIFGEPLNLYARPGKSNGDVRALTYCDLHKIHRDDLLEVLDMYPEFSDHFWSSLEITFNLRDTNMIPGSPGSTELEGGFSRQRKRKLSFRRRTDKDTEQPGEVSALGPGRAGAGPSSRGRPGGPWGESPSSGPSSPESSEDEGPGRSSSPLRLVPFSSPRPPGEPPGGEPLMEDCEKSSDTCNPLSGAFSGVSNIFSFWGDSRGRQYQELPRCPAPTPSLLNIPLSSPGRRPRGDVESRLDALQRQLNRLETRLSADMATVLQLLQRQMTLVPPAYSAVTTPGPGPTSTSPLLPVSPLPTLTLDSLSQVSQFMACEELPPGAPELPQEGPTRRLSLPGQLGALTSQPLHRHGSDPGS
Chain of Peroxisome proliferator-activated receptor alpha (Homo sapiens) (Q07869 whole entry, looked up): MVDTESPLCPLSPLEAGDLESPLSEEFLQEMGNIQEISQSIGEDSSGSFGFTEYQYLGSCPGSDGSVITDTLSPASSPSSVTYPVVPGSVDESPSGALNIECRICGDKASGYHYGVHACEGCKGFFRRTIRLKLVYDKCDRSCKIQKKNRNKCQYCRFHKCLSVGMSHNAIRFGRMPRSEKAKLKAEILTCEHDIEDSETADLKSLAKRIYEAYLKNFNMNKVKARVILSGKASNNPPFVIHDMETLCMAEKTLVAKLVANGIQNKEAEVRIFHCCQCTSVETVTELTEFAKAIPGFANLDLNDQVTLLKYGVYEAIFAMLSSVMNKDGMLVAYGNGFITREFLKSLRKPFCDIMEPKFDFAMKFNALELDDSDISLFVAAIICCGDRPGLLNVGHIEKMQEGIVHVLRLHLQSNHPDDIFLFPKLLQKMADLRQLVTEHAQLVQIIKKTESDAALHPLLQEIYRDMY
Chain of Nuclear receptor subfamily 1 group I member 2 (Rattus norvegicus) (Q9R1A7 whole entry, looked up): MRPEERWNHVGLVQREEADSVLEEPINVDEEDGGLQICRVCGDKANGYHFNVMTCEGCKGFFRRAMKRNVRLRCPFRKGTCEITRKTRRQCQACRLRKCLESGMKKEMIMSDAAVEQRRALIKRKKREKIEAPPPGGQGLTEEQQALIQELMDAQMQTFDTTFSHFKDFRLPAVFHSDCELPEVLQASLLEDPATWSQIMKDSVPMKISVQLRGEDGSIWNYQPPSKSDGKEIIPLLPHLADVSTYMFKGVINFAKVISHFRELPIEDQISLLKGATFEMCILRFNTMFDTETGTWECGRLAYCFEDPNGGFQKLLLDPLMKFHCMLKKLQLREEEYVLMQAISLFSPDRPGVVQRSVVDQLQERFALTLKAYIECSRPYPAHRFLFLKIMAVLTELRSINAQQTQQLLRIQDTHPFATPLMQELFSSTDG
Chain of Tumor necrosis factor (Homo sapiens) (P01375 whole entry, looked up): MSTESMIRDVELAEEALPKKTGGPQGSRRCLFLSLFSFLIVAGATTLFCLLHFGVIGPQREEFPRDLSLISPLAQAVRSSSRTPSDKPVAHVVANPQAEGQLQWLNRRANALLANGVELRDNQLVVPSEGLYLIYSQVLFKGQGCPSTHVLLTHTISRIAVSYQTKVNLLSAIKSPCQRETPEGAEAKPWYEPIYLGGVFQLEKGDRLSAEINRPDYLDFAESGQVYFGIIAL

Consider `CCOC(=O)c1ccccc1N`, for which the max response in assay [1] is -10.9%; in assay [4], -2.66%; in assay [5] it was 10.1% (inactive); in assay [13], -7.33% (inactive); in assay [16], -8.89% (inactive); in assay [22] it was -1.87% (inactive). Moreover, the compound was called inactive in assay [2], in [11], in [15], in assay [17] and in [23]. The Potency entry in assay [3], in assay [7], in [8], in [9], in assay [10] and in assay [14] was “inactive” throughout. In addition, the Potency result in [18], in [19], in assay [20] and in assay [21] was “inactive” in each case. The activity change % (negative = inhibition) in [6] is 5.04% (inactive). In addition, in assay [12], the activation was 1.49% (inactive).
